Measurements from PubChem BioAssay (Tox21).
Inconclusive results are not listed. Activity calls are given as the source filed them. Calls come from the whole dose curve. Residues, ends and D or L forms follow the SMILES beside them.

assay: qHTS assay to identify small molecule agonists of the NFkB signaling pathway - cell viability counter screen (AID 1159515); conditions: NFkB-bla ME-180 viability, CellTiter-Glo luminescence, 5 h; series mostly up to 61 µM; note: nearly all actives have a fitted effect of over 55% in size
Description: National Center for Advancing Translational Sciences [NCATS]
NIH Chemical Genomics Center [NCGC]
U.S. Environmental Protection Agency [EPA]
National Institutes of Environmental Health Sciences [NIEHS]
National Toxicology Program [NTP]
U.S. Food and Drug Administration [FDA]
Transcription factors and their stimulated target gene expression play pivotal roles across many cellular processes including responses to environmental stimuli. Proper regulation of associated pathways is critical to maintain cell health and function. Constitutive activation of transcription factor pathways has been implicated in tumors as it may block cellular functions such as apoptosis and lead to invasion and metastasis. One important transcription factor that stimulates gene expression in response to cytokines, UV radiation, and other stimuli is nuclear factor-kappa B (NFkB). To measure activation of the NFkB pathway, the CellSensor NFkB-bla ME-180 cell line (Life Technologies, Carlsbad, CA) that stably expresses beta-lactamase reporter gene under the regulation of a NF-kB response element was used. This assay allows measurement of the NFkB pathway activity induced by compounds in a ME-180 cell line. This system quantitates NF-kB activity using a FRET-based assay system where beta-lactamase expression disrupts FRET, allowing for fluorescent measurement of activity. This cell line has been used to screen the Tox21 10K compound library and to identify compounds that induce the NFkB pathway activity. The cytotoxicity of the Tox21 compound library against the NFkB-bla ME-180 cell line was tested in parallel by measuring cell viability using the CellTiter-Glo assay in the same wells.
Tox21 Assay Protocol Summary:
NFkB-bla ME-180 cells were dispensed at 2,000 cells/6 uL of assay medium per well into black wall/clear-bottom 1536-well plates using a Multidrop Combi (ThermoFisher Scientific, Waltham, MA) dispenser. After the assay plates were incubated at 37 C and 5% CO2 for an overnight, 23 nL of compounds dissolved in DMSO, positive controls or DMSO only was transferred to the assay plate by a Pintool station (Kalypsys, San Diego, CA). The assay plates were incubated at 37 C and 5% CO2 for 5 hr. One uL of LiveBLAzer B/G FRET substrate (Life Technologies) was added using a Flying Reagent Dispenser (Aurora Discovery, San Diego, CA) and the plates were incubated at room temperature for 1.5 hr. Fluorescence intensity (405 nm excitation, 460 nm and 530 nm emissions) was measured using an Envision plate reader (PerkinElmer, Shelton, CT). For cytotoxicity, 3 ul/well of CellTiter-Glo reagent was added into the assay plates using an FRD. After 30 min incubation at room temperature, the luminescence intensity was measured using a ViewLux plate reader (PerkinElmer).

Row | SMILES | outcome
1 | CCCC(CCC)C(=O)O | inactive
2 | Nc1ccc(O)c(C(=O)O)c1 | inactive
3 | CCCC(O)C(CC)CO (stereo not given) | inactive
4 | Cc1cc(=O)[nH]c(=S)[nH]1 | inactive
5 | C1N2CN3CN1CN(C2)C3 | inactive
6 | O=C(O)c1cccnc1 | inactive
7 | O=C1NC(=O)c2ccccc21 | inactive
8 | Nc1ccc(C(=O)O)cc1 | inactive
9 | COc1c2occc2cc2ccc(=O)oc12 | inactive
10 | CC(C)(Oc1ccc(C2CC2(Cl)Cl)cc1)C(=O)O (stereo not given) | inactive
11 | C[C@]12C=CC(=O)C=C1CC[C@@H]1[C@@H]2[C@@H](O)C[C@@]2(C)[C@H]1CC[C@]2(O)C(=O)CO | inactive
12 | NC(=O)c1cnccn1 | inactive
13 | O=C1CN(/N=C/c2ccc([N+](=O)[O-])o2)C(=O)N1 | inactive
14 | CC(=O)Nc1nnc(S(N)(=O)=O)s1 | inactive
15 | O=C(O)c1cc(N=Nc2ccc(S(=O)(=O)Nc3ccccn3)cc2)ccc1O | inactive
16 | O=C(O)c1[nH]n(-c2ccc(S(=O)(=O)O)cc2)c(=O)c1N=Nc1ccc(S(=O)(=O)O)cc1 | inactive
17 | O=C(C1CCCCC1)N1CC(=O)N2CCc3ccccc3C2C1 (stereo not given) | inactive
18 | CCOc1ccc(NC(=O)CC(C)O)cc1 (stereo not given) | inactive
19 | COC(=O)[C@H](Cc1ccccc1)NC(=O)[C@@H](N)CC(=O)O (H-Asp-Phe-OMe) | inactive
20 | Cn1cc[nH]c1=S | inactive

Row | SMILES | outcome
21 | c1ccc2[nH]ccc2c1 | inactive
22 | CCCCOC(=O)CC(CC(=O)OCCCC)(OC(C)=O)C(=O)OCCCC | inactive
23 | CCCN(CCC)S(=O)(=O)c1ccc(C(=O)O)cc1 | inactive
24 | CC1(C)[C@@H]2CC[C@@]1(C)C(=O)C2 | inactive
25 | CCCCC(CC)COC(=O)/C=C/c1ccc(OC)cc1 (stereo not given) | inactive
26 | O=C(O)CCCCC(=O)O | inactive
27 | O=c1cc[nH]c(=S)[nH]1 | inactive
28 | O=C(O)C(=O)O | inactive
29 | Cc1ccc(S(=O)(=O)NC(=O)NN2CCCCCC2)cc1 | inactive
30 | CCCCCCCCCCCCCCCC(=O)O | inactive
31 | O=S(=O)(O)NC1CCCCC1 | inactive
32 | NNC(=O)c1ccncc1 | inactive
33 | CC(=O)NS(=O)(=O)c1ccc(N)cc1 | inactive
34 | Cc1cn([C@H]2C[C@H](N=[N+]=[N-])[C@@H](CO)O2)c(=O)[nH]c1=O | inactive
35 | N=C(N)c1ccc(OCCCCCOc2ccc(C(=N)N)cc2)cc1 | inactive
36 | OCCc1ccccc1 | inactive
37 | Cc1noc(NS(=O)(=O)c2ccc(N)cc2)c1C | inactive
38 | O=C(c1ccccc1)c1ccccc1 | inactive
39 | CC(=O)OCC(COC(C)=O)OC(C)=O | inactive
40 | COc1ccc2[nH]cc(CCNC(C)=O)c2c1 | inactive
